# Assay outcomes deposited in PubChem BioAssay by National Center for Advancing Translational Sciences (NCATS).
# An excerpt weighted towards active compounds, which were near 8% of everything screened.
# Coupling enz: counter-screen for Giardia aldolase inhibitors: coupling enzyme system | coupling enzyme system counterscreen, AmpLite Red fluorescence | activity change, negative = inhibition, % at 58.2 µM, hits read low | 290,000 compounds, 0.67% hits; in the data active = activity change below about -30%
#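 Compounds tested against the coupling enzymes alone at 57.5 uM final; readout was AmpLite Red fluorescence (525/598 nm) after 20 min at RT.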
# ELG1 repair inh: inhibitors of ELG1-dependent DNA repair in HEK293T cells. HEK293T ELG1-luciferase reporter, luminescence, 16 h; DNA damage induced by 5-fluorouridine. Potency, µM (series often up to 46.1 µM), for inactives: at the top dose activity change, negative = inhibition, actives largely listed as inhibitors. 330,000 compounds, 2.3% hits. AID 504467; note: potency is the fitted concentration of half-maximal effect; nearly all actives have a fitted effect of over 55% in size
#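 Cells (2,000 per well) received 5-fluorouridine plus test compound or DMSO and were incubated 16 hr at 37 °C, 5% CO2. Luciferase activity was read by luminescence 30 min after ONE-Glo addition; signal suppression marked inhibition of damage-induced ELG1 function.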
# RORg inh: blocks mouse ROR gamma transcriptional activity. P51450. Drosophila S2 Gal4-RORgamma UAS-luciferase reporter, 20 h. Potency, µM (top dose mostly 53.6 µM), for the others: top-dose activity change, negative = inhibition, actives largely listed as inhibitors. 310,000 compounds, 5.4% hits. AID 2551; note: potency is the fitted concentration of half-maximal effect; nearly all actives have a fitted effect of over 60% in size
#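 Compounds are pin-transferred onto Drosophila Schneider cells expressing a copper-inducible Gal4–ROR gamma transactivation domain fusion. After 1 hr, copper sulfate is added to 700 uM final; luciferase is read 20 hr later.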
# VP16 counter: Gal4-VP16 reporter inhibition counter-screen; Potency, µM (top dose mostly 53.6 µM), inactives show top-dose activity, negative = inhibition, hits mostly inhibitors; AID 2546; 310,000 compounds, 3.5% hits; Drosophila S2 Gal4-VP16 UAS-luciferase, luminescence, 20 h;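 note: Gal4-VP16 expression switched on by copper sulfate through the metallothionein promoter; potency is the fitted concentration of half-maximal effect; nearly all actives have a fitted effect of over 50% in size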
# TSHR antagonist: human thyrotropin receptor antagonism; TSHR-expressing cells, TSH-stimulated cAMP HTRF, 2 h; stronger effect = lower value; activity change, negative = inhibition, % at 11.5 µM; 330,000 compounds, 0.2% hits; AID 504810;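 active = activity change below a set negative limit, meaning inhibition stronger than a set level, cut at about -70% in these data; inconclusive = activity change between two set negative limits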
#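 Antagonism was scored as loss of TSH-driven cAMP in TSHR cells, stimulated with 4nM TSH (EC80) for 2 hours at 37 deg C and detected by homogeneous HTRF competition immunoassay.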
# Numbers without * were called inactive; ? = inconclusive; nt = no result shown; [ ] = remark or other dose. Unless noted, calls come from the whole dose curve; as a rule, active = well fitted curve in the direction sought with a large enough effect; inconclusive = small, poorly fitted or top-dose-only effect, or another doubt; inactive = no such curve, though single readings can be large; an effect the other way counts as inactive or inconclusive. % is set by controls: 0 for no effect and ±100 for the full control effect.
SMILES,Coupling enz,ELG1 repair inh,RORg inh,VP16 counter,TSHR antagonist
CC(C)CC(=O)Nc1ccc2oc(-c3cccnc3)nc2c1,3,?,5%,1%,6
COc1ccc(CN2CCCCCC2)cc1Br,3,-4%,-16%,0%,-21
Cc1ccc(C2(C)NC(=O)N(CC(=O)NC(=O)NC(C)(C)C)C2=O)cc1 (stereo not given),2,-4%,44%,-15%,5
Cc1ccc(OCc2n[nH]c(=S)n2-c2ccc(Br)cc2)cc1,7,18%,2.2µM*,5.6µM*,33
COc1ccc(-c2cc(C(F)F)n3ncc(C(=O)N4CCN(C)CC4)c3n2)cc1,0,7.3µM*,22%,-5%,6
COc1ccc(CNn2c(-c3cccc(C)c3)nc3ccccc3c2=O)cc1OC,1,15µM*,17%,2%,-8
CC(=O)Nc1ccc(S(=O)(=O)Nc2ccc3c(c2)C(=O)OC3)cc1,2,-9%,?,11µM*,3
CCCN(Cc1ccccc1)C(=S)Nc1ccc(OCC)cc1,0,-1%,10µM*,-22%,-7
CCOC(=O)C(CS)NCCN[C@@H](CS)C(=O)OCC (stereo not given in full),nt,nt,-27%,-17%,nt
N#CC1=C(Nc2ccccc2Cl)SC(c2ccccc2O)NC1=O (stereo not given),13,?,13µM*,?,28
Cc1cccc(CSCCNC(=O)COc2ccc(Cl)cc2)c1,2,3%,8%,-3%,-8
COc1ccc(NC(=O)N2CC3(CCN(C(=O)c4ccncc4)CC3)C2)cc1,1,nt,2%,-5%,nt
Cc1csc2c(N3CCN(C(=O)NC(C)(C)C)CC3)ncnc12,0,?,30%,-11%,-19
S=c1[nH]nc(-c2ccco2)n1/N=C/C=C/c1ccco1,1,-15%,7.1µM*,10µM*,-7
S=c1[nH]nc(COc2ccccc2)n1/N=C/c1cccs1,12,-5%,?,7.1µM*,-4
CCOc1ccc(S(=O)(=O)N(C)CC(=O)NC2CC2)cc1,nt,-13%,5%,-3%,-1
O=C(Nc1ccc(C(F)(F)F)cc1[N+](=O)[O-])O[C@H]1[C@H](Cc2ccccc2)NS(=O)(=O)[C@H]2C[C@@H]3C=C[C@]12O3,nt,?,nt,nt,-1
CC(C)CC1=NN(C(=O)c2cccnc2)C(O)(C(F)(F)F)C1 (stereo not given),0,1%,11µM*,13µM*,9
O=C(NS(=O)(=O)Oc1ccccc1F)OC[C@@H]1CCCN2CCCCC12 (stereo not given in full),3,3%,1%,1%,15
Cc1c(C(=O)NC(C)C)oc2c1-c1[nH]ncc1CC2,-39*,-10%,?,-4%,3
Cc1cccc(N2CCN(C(=O)CCn3c(=S)[nH]c4cc5c(cc4c3=O)OCO5)CC2C)c1 (stereo not given),3,10µM*,11%,6%,-17
Cc1ccc(Sc2cc(C)nc(-c3ccccn3)n2)cc1,2,?,0.35µM*,3.2µM*,-1
COc1ccc(-c2nc(-c3ccccn3)ncc2S(C)(=O)=O)cc1,-1,-9%,-21%,8%,7
Cc1nc2ccccc2n1C1CC(=O)N(Cc2ccccc2)C1=O (stereo not given),2,?,-29%,6.3µM*,-17
COc1cc(C(=O)NC(=S)N(CCc2ccccc2)CCc2ccccc2)cc(OC)c1OC,0,18µM*,0.4µM*,0.79µM*,-2
SMILES,Coupling enz,ELG1 repair inh,RORg inh,VP16 counter,TSHR antagonist
CCN(CC)CC(=O)Nc1sc(C)c(C)c1C(=O)c1ccc(C)cc1,-1,-14%,11µM*,-7%,2
CCN(CC)S(=O)(=O)c1ccc(N2CCOCC2)c(NC(=O)c2cc(Cl)c3c(c2)OCO3)c1,nt,8.2µM*,nt,nt,nt
C/C(=N\NC(=O)c1ccccc1F)c1cccc(NC(=O)c2ccccc2)c1,nt,?,-17%,-5%,2
CC1(C)C2CC=C(/C=N/n3cnnc3)C1C2 (stereo not given),0,19%,-5%,-4%,0
Cc1onc(-c2ccccc2)c1C(=O)Nc1nncs1,0,1%,-31%,6%,5
O=C(O)c1ccc(S(=O)(=O)N2CCSCC2)cc1,-6,-1%,0%,-1%,11
Cc1ccc(C[n+]2cc(-c3ccc(Cl)cc3)n3c2CCC3)cc1,0,4.6µM*,43%,-5%,18
COc1ccc(-c2cn[nH]c2-c2ccc(OCc3ccccc3)cc2O)cc1,-4,21µM*,6.3µM*,?,27
C[C@H](NC(=O)[C@@H](Cc1c[nH]c2ccccc12)NC(=O)[C@@H](N)Cc1cnc[nH]1)C(=O)N[C@@H](Cc1c[nH]c2ccccc12)C(=O)N[C@H](Cc1ccccc1)C(=O)N[C@@H](CCCCN)C(N)=O,0,nt,-13%,6%,nt
N#CC(C#N)=Cc1ccc(OC(=O)c2ccccn2)cc1,1,15%,13µM*,-25%,-8
COc1ccc(-c2cn3cccnc3n2)cc1NC(=O)c1cc(OC)c(OC)c(OC)c1,7,8.2µM*,-2%,0%,-5
Cc1ccc(-n2c(C)cc(C(=O)COC(=O)c3ccc[nH]c3=O)c2C)cc1C,2,?,-38%,0.02µM*,1
O=C(Nc1nnc(C2=COCCO2)o1)c1cccc(Br)c1,nt,2%,0.35µM*,0.5µM*,6
Cc1cc(-n2[nH]c(C)c(C)c2=O)nc(-c2ccccc2O)n1,2,?,11µM*,?,-10
CC(=O)c1ccc(NC(=O)CCn2c(=S)oc3ccccc32)cc1,1,12%,-2%,-1%,8
COc1ccc(-c2noc(CCC(=O)N(C)c3cccc(C)c3)n2)cc1,1,-3%,7%,-1%,-4
COc1cccc2sc(Nc3nnc(-c4ccc(F)cc4)o3)nc12,-4,14%,2.2µM*,5µM*,-1
Cc1cc(OC(F)F)ccc1NC(=S)NCCc1ccccc1,1,-8%,7.9µM*,10µM*,47
CCNC(=S)NS(=O)(=O)c1ccc(C)cc1,1,10%,?,?,1
CC(=O)Oc1cc2c(c(C)c1OC(C)=O)CC=C1[C@]3(C)CC[C@]4(C)CC[C@@](C)(C(=O)O)CC4[C@]3(C)CC[C@]12C (stereo not given in full),2,nt,?,11µM*,nt
CC(=O)c1c(C)[nH]c(C(=O)OCc2c(F)cccc2Cl)c1C,0,7.3µM*,-26%,17%,-20
CC(C)CN(C(=O)C1COc2ccccc2O1)c1c(N)n(CC(C)C)c(=O)[nH]c1=O (stereo not given),nt,22%,nt,nt,6
COc1cc(/C=C2\SC(=S)N(NC(=O)c3ccc(O)cc3)C2=O)ccc1O,7,?,11µM*,?,-13
O=C(c1cccc(S(=O)(=O)N2CCCCCC2)c1)N1CCN(c2ccccc2F)CC1,nt,?,3%,0%,-2
